According to PubChem BioAssay (NCI):
The panel holds about 79,000 compounds, 15% with a hit somewhere; the sample as a whole holds those more often. Values without a mark were called inactive. Active and inactive are the calls of the source. Rule as the data show it: active = growth inhibition above about 70%; inactive = the rest. Where a SMILES comes first, the peptide text is derived from it. [ ]: non-standard residue; d: D form. The star is where a group is joined. ξ: configuration not given here. ξE = NC(CCC(=O)O)C(=O)O; Cbz = O=C(OCc1ccccc1)*

What was measured:
[1] = NCI Yeast Anticancer Drug Screen. Data for the rad50 strain (AID 155);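 also: 0% = growth of vehicle-only cultures of the same strain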; conditions: S. cerevisiae rad50 strain growth inhibition; at 50.0 µM; hits give high values
Outline: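 Readout: growth inhibition relative to vehicle-treated cultures. Compound exposure was carried out in a genetically defined yeast strain deficient in DNA damage repair.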

[2] = NCI Yeast Anticancer Drug Screen. Data for the mec2-1 strain (AID 157); conditions: S. cerevisiae mec2-1 strain, at 50.0 µM, hits give high values
Outline: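 Each compound was tested on mec2-1 yeast, a strain altered in DNA damage repair or cell cycle control. Growth inhibition is reported relative to vehicle.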

[3] = NCI Yeast Anticancer Drug Screen. Data for the sgs1 mgt1 strain (AID 161);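 also: 0% = growth of cultures given vehicle only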; conditions: S. cerevisiae sgs1 mgt1 strain, at 50.0 µM, hits give high values
Outline: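 Inhibition of yeast growth, normalised to vehicle-treated controls, is reported for a strain bearing genetic alterations in DNA damage repair.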

[4] = NCI Yeast Anticancer Drug Screen. Data for the cln2 rad14 strain (AID 165);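 also: 0% = growth equal to vehicle treated cultures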; conditions: S. cerevisiae cln2 rad14 strain, at 50.0 µM, hits give high values
Outline: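 Test compounds were added to cln2 rad14 yeast cultures; inhibition of growth was then determined by comparison with vehicle treatment.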

[5] = NCI Yeast Anticancer Drug Screen. Data for the bub3 strain (AID 167); conditions: S. cerevisiae bub3 mutant strain, at 50.0 µM, hits give high values
Outline: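 Readout: yeast growth inhibition, expressed relative to vehicle-only wells. The test organism is a mutant strain from a panel with lesions in DNA repair or checkpoint genes.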

[6] = NCI Yeast Anticancer Drug Screen. Data for the mlh1 rad18 strain (AID 175); conditions: S. cerevisiae mlh1 rad18 strain growth inhibition; at 50.0 µM; hits give high values
Outline: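 Inhibition values reflect reduced growth of mutant yeast versus vehicle-treated controls following compound exposure; the mutations affect DNA damage repair.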

Compound | growth inhibition [1] | growth inhibition [2] | growth inhibition [3] | growth inhibition [4] | growth inhibition [5] | growth inhibition [6]
Cc1cc(C)[n+](C)c(/C=C\c2ccc(Cl)cc2)n1 | 7.3% | -6.95% | 10.8% | 3% | -4.45% | 12.9%
Cc1ccc(Oc2ccc(C(=O)c3cccc(C(=O)c4ccc(Oc5ccc(C)cc5)cc4)n3)cc2)cc1 | -18.6% | 2.05% | -38.2% | -28.2% | -15.3% | -24.9%
CC(C)(C)N/N=C(\C(=O)Nc1cccc(Cl)c1)C1C(=O)Nc2ccccc2S1=O (stereo unspecified) | -31.1% | -43.8% | -24.6% | 10.7% | -11.2% | 8.75%
CSC1(C)CC2C(CC1N1CCOCC1)C2(C)C (stereo unspecified) | -28.4% | -33.9% | -41.6% | -14.2% | -33.4% | -26.2%
COC(CN1C(=O)CSC1=S)OC | 10.8% | -1.65% | 27.1% | 17.2% | 29.1% | -6.8%
COc1ccc(Cc2ccccc2)cc1 | -2% | -13.2% | 17.4% | 7.8% | -4.55% | 6.65%
CN(CCc1ccccn1)C(=S)N/N=C/c1ccccn1 | 77% (active) | 83.8% (active) | 91% (active) | 89.7% (active) | 89.8% (active) | 91% (active)
C=CCC1CCC/C1=N\O (stereo unspecified) | -13.4% | 10.4% | 17.3% | -12.2% | -3.15% | 3.9%
O=C(O)CCC(NC(=O)OCc1ccccc1)C(=O)NCC(=O)O (stereo unspecified) (Cbz-[ξE]-Gly-OH) | 12.3% | 2.85% | 0.35% | 46.8% | 3.15% | -6.5%
C(=C\c1ncc(-c2ccccc2)cc1-c1ccccc1)/c1ccccc1 | -12.3% | -20.8% | 5.8% | -6.8% | 0.75% | -1.9%
CC[C@@]1(C)CCC2c3ccc(O)cc3CC[C@H]2C1C (stereo partly specified) | -2.1% | -9.1% | 21.4% | 42.6% | -8.75% | -6.6%
Cc1cccc(C)c1NC(=O)C(=O)CC(=O)c1cccc([N+](=O)[O-])c1 | 45.4% | 11.9% | 2.2% | 24.4% | 19.2% | 40.9%
O=C1C2CCC(C2)C12CC1(c3ccccc3)C(=O)c3ccccc3N1O2 (stereo unspecified) | -9% | -31.6% | -25.1% | 8.85% | 0.25% | -27.4%
COc1cccc(C(=O)NCCNCCNC(=O)c2cccc(OC)c2OC)c1OC | -0.8% | 0.7% | -3.95% | -6.6% | -1.75% | -2.35%
CN(C)CCCOc1nc2c(c(=O)n(C)c(=O)n2C)n1C (tested in a mixture with another compound) | 0.9% | 8.9% | -19.9% | -9.35% | -18.9% | -7.15%
CC(=O)Nc1ccc(C(=O)NN2C(=O)CSC2c2ccc([N+](=O)[O-])cc2)cc1 (stereo unspecified) | -24.1% | -39.8% | -54.5% | -6.3% | -24.3% | -53.2%
CC1=C(\C=C/C(C)=C/C=C/C(C)=C/C=N/NC(=O)c2cccnc2)C(C)(C)CCC1 | 2.4% | -7.4% | 33.5% | 41.6% | 30% | 27.6%
COc1ccccc1/C=C(\S)C(=O)O | -18.9% | -6.9% | -19.3% | -43.5% | -12.7% | 8.45%
CCOc1ccccc1NC(=O)C1CCCCC1C(=O)O (stereo unspecified) | 14.2% | 16.7% | 14.6% | 25.6% | 12.7% | 7.8%
O=c1ccc2c([nH]1)CCCC2 | -8.25% | -8.25% | -30.9% | 1.35% | -9.15% | 0.55%
COc1cc(C=C(c2ccc(N(C)C)cc2)c2ccc(N(C)C)cc2)c2ccccc2c1OC | 22.9% | 14.5% | 3.15% | 27.3% | -12.8% | -42.5%

Compound | growth inhibition [1] | growth inhibition [2] | growth inhibition [3] | growth inhibition [4] | growth inhibition [5] | growth inhibition [6]
C(/C=C/c1csnn1)=C\c1ccccc1 | 8.9% | 8.85% | -4.2% | 15.8% | 2.35% | 0.5%
C=C1C(=O)OC2C1C(OC(=O)/C(=C/CO)CO)CC1(CO1)C1CC=C(C)C21 (stereo unspecified) | 32.2% | 8.05% | 19.8% | -2.15% | -1.95% | 9.6%
CCCCNC(C)(C)CSS(=O)(=O)O | -12.9% | -23.3% | -22.2% | -59.8% | 4.1% | -14.6%
Cc1cc(C)c2nc3c(c(C(O)C4CCCCN4)c2c1)CC/C3=C\c1ccc(Cl)cc1 (stereo unspecified) | -28.8% | -22.4% | 16.9% | -7.75% | -23.9% | -4.75%
CN(C)c1nc(Cl)cc2nc(Cl)cn12 | 0.25% | 5.7% | 2.5% | -0.35% | -8.15% | 0.5%
Nc1ccccc1CO | 3% | 2.4% | 2.25% | -0.05% | -4.65% | 7.1%
COc1ccc(/C=N\N2CN(C(CC(N)=O)C(=O)O)C(O)(CCl)N=C2N)cc1OC (stereo unspecified) | 9.1% | -6.9% | 3.1% | -5.65% | 6.8% | -0.1%
CN(C)CC1CCCC/C1=N/O (stereo unspecified) | 0.5% | -6.75% | -9.4% | -17.5% | 2.55% | -5.15%
NC(N)=NC1CCc2ccccc2C1 (stereo unspecified) | 4.4% | -2.85% | -4% | -5.1% | -0.6% | -5.1%
CC1C=CC(O)[C@]2(CO)CC3(CCC12)OCCO3 (stereo partly specified) | -13.7% | 3.95% | -13.6% | 17.6% | -12.7% | -16.3%
O=c1nnc(O)c2n(O)cccc1-2 | -24.2% | -11.8% | 6.55% | -42.5% | -1.75% | 14%
FC(F)(F)c1cccc(NC(=S)SCc2ccc(Cl)c(Cl)c2)c1 | 98.3% (active) | 98.8% (active) | 98.8% (active) | 99.1% (active) | 98% (active) | 98.2% (active)
COc1cccc(C2c3cc4c(cc3OC(N3CCCC3)C2C)OCO4)c1OC (stereo unspecified) | 24.8% | 17.6% | -9.65% | 1% | 11.4% | 29.9%
COc1nc2c(c(O)c(C)c(=O)n2OC2OC(COC(C)=O)C(OC(C)=O)C(OC(C)=O)C2OC(C)=O)c(=O)n1C (stereo unspecified) | -2.1% | -15.8% | 7.95% | -7.75% | 0.45% | 2.3%
O=C(C1C2C=CC(C2)C1C(=O)N1CCCCC1)N1CCCCC1 (stereo unspecified) | 2.5% | 25.4% | 13.2% | -1.8% | 12.3% | 11.5%
O=c1c2ccccc2n2n1Cc1ccccc1C2 | 38.1% | 9.1% | -11.5% | 6.95% | 12.2% | 59.4%
O=C(O)Cc1c(O)ccc2ccccc12 | -32.7% | -16.3% | -34.5% | -29.8% | -38.6% | -3.7%
CC(C)NC1(C(N)=O)CCN(Cc2ccccc2)CC1 | 7.85% | -17.2% | 8.1% | -3.15% | -51.9% | 18.1%
O=P(O)(O)c1ccc2c(c1)OCCOCCOCCOCCO2 | -41.9% | -10.9% | -29.5% | -21.9% | -24.4% | -14.8%
Cn1c(N)nc2c1c(=O)[nH]c(=O)n2C | 12.6% | -0.75% | 5.25% | 13.2% | -19.4% | 21.8%
